# ChEMBL document CHEMBL4513216, “Probing the Open Global Health Chemical Diversity Library for Multistage-Active Starting Points for Next-Generation Antimalarials” (ACS Infect Dis, 2020)
# About 8,600 (12%) of roughly 69,000 compounds showed an effect of 50% or more. Many of the other results were omitted from the sample, so strong results are more common in it than they were.
# Tested on: Plasmodium berghei
# Test: Screen against P. berghei liver stage (PbLuc), transformed with Luciferase, at 10uM
# Type: functional, HepG2
# Details: tested at 10 uM
row,SMILES,INHIBITION
1,c1nc(N2CCCCC2Cn2cncn2)c2ccsc2n1 (stereo not drawn),45.8%
2,Cc1noc(C)c1C(=O)N1C[C@@H]2CC[C@H]1CN(c1cnccn1)C2,-39.2%
3,CN1CC2(CCN(C(=O)c3cccnc3)CC2)c2cccc(F)c21,31.5%
4,COCC1CN(c2ccc3c(Cl)ccnc3c2F)CCO1 (stereo not drawn),84.2%
5,Cc1nn(C)c(Cl)c1C1CCCN1c1ncnc2sccc12 (stereo not drawn),42.6%
6,O=C(NC1CCCCC1)N1CCC(n2cc3[nH]cccc-3c2=O)CC1,36.5%
7,Cc1cc(CN2CCN(C(=O)NCc3ccco3)CC2)no1,31.2%
8,Cc1nc(CN2CCC3(C2)CN(Cc2ccco2)C3)cs1,56.6%
9,CC(=O)N1CCN(C(=O)c2cc(-n3cnnn3)ccc2Cl)CC1,6.32%
10,O=C(c1ccno1)N1CCC2(CC1)C(=O)N(CC1CC1)c1ccccc12,25.7%
11,COc1ccc(OCCNCCn2cccn2)cc1,0.932%
12,C=C/C=c1\c(=C/C)oc2c(NCc3ccccc3)ncnc12,60.3%
13,CC1CCCCN1C(=O)CCn1cnc2sccc2c1=O (stereo not drawn),42.7%
14,Cc1cc2c(cc1C)OC(C(=O)NCCNC(=O)C1CCCC1)C2 (stereo not drawn),-35.1%
15,Cc1ccc(N2CCC3(CN(Cc4cccs4)CCC3(F)F)C2)nn1 (stereo not drawn),61.3%
16,O=C1CCC(C(=O)N2CCOC(Cc3ccccc3Cl)C2)=NN1 (stereo not drawn),71.1%
17,Cc1cc(C)n(CC(=O)N2CCC(c3cc4cccnc4[nH]3)CC2)n1,1.62%
18,CCC(C(=O)N1CCCSCC1)N1CCCC1=O (stereo not drawn),21.5%
19,O=C(c1ccc(=O)[nH]n1)N1CCNCC1c1ccccc1 (stereo not drawn),8.12%
20,N#Cc1ccc(N2CCCC2Cn2cccn2)nc1 (stereo not drawn),-155%
21,C=C/C=c1\c(=C/C)oc2c(NCc3ccccc3)nc(CC)nc12,22.5%
22,Fc1ccccc1-c1noc2c1CN(CC1CC1)CC2,55.4%

row,SMILES,INHIBITION
1,CC(C)(O)CCc1ccc(C(=O)N2CCN(CC(F)(F)F)CC2)cc1,52.6%
2,COc1ccc(CN2CCN(C(C)=O)CC3(CC(=O)N(C)C3)C2)cc1 (stereo not drawn),-7.6%
3,CCS(=O)(=O)CC(=O)N1CCCC1c1noc(C2CC2)n1 (stereo not drawn),13.9%
4,O=C(NCCNS(=O)(=O)c1cccc(Cl)c1)C1CCCO1 (stereo not drawn),38.9%
5,CNc1nc2c(c(C(=O)N3CCCC3)n1)CN(C(=O)c1cccs1)CC2,-37.9%
6,FC(F)Oc1ccc(CNCc2cc(Cl)c3c(c2)OCO3)cc1,24.6%
7,O=C(c1ccccc1)N1CCOC2(CCN(Cc3cccs3)CC2)C1,-11%
8,NC(=O)C1CN(c2ccc3c(Cl)ccnc3c2F)CCO1 (stereo not drawn),-22.4%
9,O=C(NCc1ccco1)N1CCC(n2cc(-c3ccccn3)nn2)CC1,65.6%
10,Cc1ccc(-n2nc(C)c3c2NC(=O)CC3c2cnc(N)s2)cc1 (stereo not drawn),62.6%
11,CCn1ncc2c1C(COCC1CC1)CN(C(=O)c1ccncn1)C2 (stereo not drawn),26.4%
12,Cc1nnc2n1CCN(C(C(N)=O)c1ccc(F)cc1)C2 (stereo not drawn),25.8%
13,Nc1cc(N2CCCC(Cc3ccc(F)cc3F)(C(=O)O)C2)ncn1 (stereo not drawn),34.4%
14,CC(C)(O)CCc1ccc(C(=O)N2Cc3cnn(CCO)c3C2)cc1,73%
15,Cc1ccc(-c2ccccc2CC2CNCCNC2=O)c(C)c1 (stereo not drawn),33%
16,Cc1noc(C)c1CC(=O)N1CCCN(Cc2cscn2)CC1,57.4%
17,CCN1CCc2c(CNC(=O)c3nccn3C)cncc2C1,35.8%
18,CCOC(=O)[C@]12CCCN(Cc3nccs3)C[C@H]1CN(CC(C)C)C2,-13%
19,O=C(NCCn1ccnc1)C1COCC(=O)N1Cc1ccccc1 (stereo not drawn),66.1%
20,COCCC1(C(=O)O)CCCN(CCOCc2ccccc2)C1 (stereo not drawn),27.9%
21,Cn1cnc(S(=O)(=O)N2CCSC3(CCCCC3)C2)c1,-37.8%
22,Cc1cnn(C2CN(CCOc3cccc(C#N)c3)C2)c1,69.9%

row,SMILES,INHIBITION
1,Cc1cnn(C2CN(CCCOc3ccc(C#N)cc3)C2)c1,49%
2,O=C(NCCCn1ccnc1)C1COCC(=O)N1Cc1ccccc1 (stereo not drawn),38.3%
3,Fc1ccc(CNCc2cc(Br)c3c(c2)OCO3)cc1,78%
4,O=C(NCc1ccon1)N1CCC(n2ccc(C(F)(F)F)n2)CC1,1.2%
5,CN(C)C(=O)COCC1CN(C2CCC2)Cc2ncn(C)c21 (stereo not drawn),-19.1%
6,CS(=O)(=O)c1ncc(CN2CCCC(C(N)=O)C2)n1CC1CCCCC1 (stereo not drawn),0.734%
7,Cc1ncccc1NC(=O)c1nc2c(n1C)CCN(C(=O)C1CC1)C2,66.6%
8,CC(=O)NCC1CN(c2ccc3c(Cl)ccnc3c2F)CCO1 (stereo not drawn),23.8%
9,CCN(c1cc(C)cc(C)c1)S(=O)(=O)c1cc(C(=O)O)cs1,42.9%
10,Cc1noc(C2CCC3(CCN(C(=O)C4CCOCC4)CC3)O2)n1 (stereo not drawn),32.2%
11,Cn1c(C(=O)NC2CCCC2)nc2c1CCN(Cc1ccccc1)C2,-18.5%
12,O=C1CN(Cc2occc2C(=O)NCCc2ccc(F)cc2)CCN1,8.41%
13,COc1ncc(Cl)c(NCc2ccc(C(=O)N(C)C)cc2)n1,58.9%
14,CNS(=O)(=O)CC(=O)N1CCCc2cc(C(C)C)ccc21,39.7%
15,COc1ccccc1NC(=O)CSC1CCc2ccccc2NC1=O (stereo not drawn),10.8%
16,Cc1cc(C(=O)NCC(F)(F)F)c2c(C3CCCN3)noc2n1 (stereo not drawn),30.8%
17,Cc1cnn(CC2CCCN2CCCS(C)(=O)=O)c1 (stereo not drawn),13.3%
18,CCOCc1ccc(CNc2nc(OC)ncc2Cl)cc1,35.4%
19,COCCCC1(C(=O)O)CCCN(Cc2ccccc2C)C1 (stereo not drawn),14.9%
20,CC(C)c1noc(OCc2cccc(C#N)c2)n1,46.1%
21,O=C(NCC(F)F)c1ccc(S(=O)(=O)NCCc2cn[nH]c2)cc1,35.8%
22,Cc1cc2nc(SCC(=O)N3CCOCC3)n(C(C)C)c(=O)c2[nH]1,47.4%

row,SMILES,INHIBITION
1,Cc1nn(C(C)C)c(C)c1NC(=O)c1cccnc1,7.18%
2,CCOCC(=O)N1CCC(c2cc3ncccc3c(O)n2)CC1,0.301%
3,O=C(CN1CCCC1c1nc(Cc2ccc(F)cc2)no1)NC1CC1 (stereo not drawn),62%
4,CCN(Cc1cnn(C)c1)C[C@H]1CC[C@@H](Cc2cccc(CN)c2)O1,15.1%
5,Cc1nn(C)c(N(C)C)c1CNC1CCOc2c(Cl)cccc21 (stereo not drawn),-17.7%
6,CN(C)c1ncnc2c1CCN(S(=O)(=O)c1cccc3nsnc13)C2,31.6%
7,O=C(COc1coc(CN2CCOCC2)cc1=O)Nc1ccccc1F,-0.532%
8,O=C(c1cccc2cccnc12)N1CC[C@@]2(CCCO2)[C@@H](O)C1,22%
9,O=C(O)c1cnc(N2CCC(O)CC2)nc1COc1cccc(F)c1,6.67%
10,COc1ccc(CCN2CCN(C(=O)c3scnc3C)CC2)cc1,25.3%
11,O=C(Nc1ccc(Cn2cccn2)cc1)N1CCC(CO)CC1,57.8%
12,CSCC(=O)N1CCCCC1Cn1cc(C)cn1 (stereo not drawn),-5.25%
13,Fc1cnc(N2CCC3(CC2)CN(Cc2ccccn2)CCO3)nc1,-3.51%
14,COc1ccc(CNC2CCCc3nc(N(C)C)ncc32)c(OC)c1 (stereo not drawn),16.7%
15,c1ccc(OCc2nc(CNCCn3cccn3)cs2)cc1,1.95%
16,Cc1cnn(CCNCc2ccc(OCc3cscn3)cc2)c1,85.1%
17,O=C([C@H]1CCCO1)N1CCCC2(CCN(Cc3ccncc3)C2=O)C1 (stereo partly drawn),10.3%
18,CC(C)CN1C(=O)CO[C@@H]2CN(C(=O)N(C)C)C[C@H]21,29%
19,CNC(=O)[C@@H]1CN(C(=O)C(C)C)C[C@H]1c1ccnc(N2CCCC2)n1,21.7%
20,Cc1cnc(Nc2cccc(C3CCCN3Cc3cn(C)nc3C)n2)s1 (stereo not drawn),64.5%
21,O=C(CN1CCN(CC(O)C2CC2)CC1)NCc1ccccc1 (stereo not drawn),-24.6%
22,COc1ccccc1C1(CNCc2ccc([S+](C)[O-])cc2)CC1 (stereo not drawn),1.41%

row,SMILES,INHIBITION
1,COc1ccccc1C1(O)CCCN(C(=O)c2ccnn2C(C)C)C1 (stereo not drawn),-24.4%
2,CCC(C(=O)Nc1ccc2nc(C)oc2c1)N1CCCC1=O (stereo not drawn),71.2%
3,COc1ccc(CN(C)c2nccc(-c3cn(C)nc3C)n2)cc1,-7.76%
4,CN(C)CC1(O)CCN(C(=O)Cc2ccc(Cl)c(Cl)c2)C1 (stereo not drawn),39.1%
5,Cc1ncc2c(c1C(=O)O)CCN(c1ncc(F)cn1)C2,7.24%
6,O=C([C@H]1CCCO1)N1CCN(Cc2cccnc2)c2ncccc2C1,15.4%
7,Cc1noc(C)c1CCC(=O)N1CCCN(Cc2cscn2)CC1,-5.51%
8,Cc1nc(N2CC[C@@H](c3ccc4ccccc4c3)[C@H](O)C2)no1,31.2%
9,COc1cc(-c2nc3c([nH]2)CCCNC3=O)cc(OC)c1OC,-34.8%
10,CCN1CCN(S(=O)(=O)c2ccc(Cc3cc(C)n[nH]c3=O)cc2)CC1,9.96%
11,FC1(F)CCNCC12CCN(c1cccnc1)C2 (stereo not drawn),33%
12,CNC(=O)C1CCN(c2cc(C3CCNCC3)nc(C)n2)C1 (stereo not drawn),26.4%
13,O=C(CSc1nnc(N2CCCC2)s1)NC(=O)Nc1ccccc1,-22.405%
14,O=C(NCCNc1ncccn1)C1CC(=O)N(Cc2ccccn2)C1 (stereo not drawn),50.5%
15,CC1(C)CN(C(=O)Nc2ccc(Cn3cccn3)cc2)CCO1,49.9%
16,Cc1noc(C)c1CCC(=O)N1CCCN(Cc2cccs2)CC1,52%
17,CC(Cn1ccnc1)NCc1cc(Br)c2c(c1)OCO2 (stereo not drawn),-7.72%
18,Cn1cnc(S(=O)(=O)N2CCN(CC3CC3)c3ncccc3C2)c1,-22.1%
19,O=C1Nc2ccccc2CNC12CCN(CC1CCCC1)CC2,30%
20,CCN1CCN(C(=O)NCc2cc[nH]n2)CC1,-29.7%
